# JMJD2C inh – human JMJD2C demethylase inhibition; GST-JMJD2C(1-420) H3K9me3 demethylation, DELFIA europium; 0.069% of 330,000 active; AID 2099; Q9H3R0; inhibition, % at 2.35 µM;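 active = more than half of a compound's replicate wells show inhibition beyond 50%, single wells judged on their own value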;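 also: signal counts dimethyl H3K9 product captured on neutravidin plate; 0% = median of DMSO wells and 100% = 0.3 times that DMSO median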
# PvdQ inh – P. aeruginosa PvdQ acylase inhibition | purified PvdQ acylase, fluorescence plate reader | inhibition, % at 10 µM | 0.063% of 340,000 active | AID 488965; in the data active = inhibition above about 30%, passing the limit was not always enough;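 also: 0% = vehicle neutral wells and 100% = reference inhibitor wells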
# SUMO Mot1 rescue – blocks SUMOylation pathway, rescuing yeast Mot1-301 growth; growth rescue, % at 18.8 µM; 1% of 320,000 active; S. cerevisiae Mot1-301 growth rescue, ATP luminescence, 38.5C; percent above DMSO median, 100 means doubled;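 active = every valid replicate shows activation above 250% relative to neutral control wells; inactive = the rest, any valid replicate at or below 250%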;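 also: OY570 slx delta 5 strain wells were the positive control but not used for scaling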
# p-CIP stab down – compounds decreasing mouse p/CIP protein stability | 0.01% of 290,000 active | F442A p/CIP-EGFP cells, EGFP fluorescence, 16 h | decrease of EGFP signal, % at 10 µM;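 active = EGFP signal decrease of at least 30% at 10 µM or well 3 SD below plate mean, unless failing retest; inactive = the rest, including hits failing retest or dose response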
# PHOSPHO1 block – blocks human PHOSPHO1 phosphatase activity; recombinant PHOSPHO1, absorbance phosphatase assay; inhibition, % at 13.3 µM; 1.1% of 290,000 active; Q8TCT1; AID 1565; in the data active = inhibition above about 60%
# Target sequence (Q8TCT1 whole entry, looked up): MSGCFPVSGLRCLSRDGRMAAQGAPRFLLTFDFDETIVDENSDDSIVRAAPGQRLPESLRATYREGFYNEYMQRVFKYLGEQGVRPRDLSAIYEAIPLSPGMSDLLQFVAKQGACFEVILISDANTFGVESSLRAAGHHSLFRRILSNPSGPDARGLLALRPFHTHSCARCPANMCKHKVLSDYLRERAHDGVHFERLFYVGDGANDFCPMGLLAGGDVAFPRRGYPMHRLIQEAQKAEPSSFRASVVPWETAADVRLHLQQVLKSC
# HDAC3 inh – human HDAC3 inhibition; O15379; recombinant HDAC3, fluorogenic peptide/trypsin coupled, fluorescence; inhibition, % at 8.3 µM; 0.15% of 320,000 active; AID 2718; in the data active = inhibition above about 26%, passing the limit was not always enough
# An asterisk follows results filed as active; i = inactive; ? = inconclusive; / = no result given. Shown are actives, neighbours in structure and some others; about 2.2% of the full set was active somewhere.
SMILES,JMJD2C inh,PvdQ inh,SUMO Mot1 rescue,p-CIP stab down,PHOSPHO1 block,HDAC3 inh
O=C(c1ccc(-c2cccc(C(F)(F)F)c2)o1)N1CCN(c2ccccc2O)CC1,3,-15,-21,-15,12,5
CN1C(=O)c2cccc3c(S(=O)(=O)Nc4ccccn4)ccc1c23,-4,0,280*,10,-2,0
COc1ccc(-c2[nH]c(-c3ccccc3)nc2SCC(=O)NCc2ccco2)cc1OC,-2,-13,5,2,-9,0
Cc1c(C(=O)N2CC[C@@H](N3CCC(O)CC3)[C@H](O)C2)[nH]c2ccc(Cl)cc12,-7,-6,2,-3,34,-3
O=[N+]([O-])c1cccc(C(=S)N2CCN(c3ccccc3)CC2)c1,1,0,8,-14,79*,2
CCN1C(=O)CCN(C2CCCC2)c2nc(Nc3ccc(C(=O)NC4CCN(C)CC4)cc3OC)ncc21,/,6,/,/,/,/
Cn1c(=O)c2sccc2n2c(CCCC(=O)N3CCN(c4ccccn4)CC3)nnc12,-13,-5,19,1,24,-4
O=C(Nc1ccccc1O)c1ccc(C(=O)c2ccccc2)o1,9,-1,-4,-9,/,48*
CCOc1ccc(-c2cc(N)n(S(=O)(=O)c3ccc(OC)c(OC)c3)n2)cc1,-7,1,3,-2,9,3
CC(C)(C)NC(=O)CN(C(=O)CCC(=O)Nc1nccs1)c1ccc(F)cc1,-23,-18,-8,-4,29,-1
COc1cccc(Nc2nc(-c3sc(C)nc3C)cs2)c1,18,-8,-22,-5,-8,10
Cc1cc(Cl)c(OCCCN(C)C)c(Br)c1,-11,-10,15,4,63*,-6
COc1ccccc1N=Cc1c(C)c(C#N)c2[nH]c3ccccc3n2c1=O,58*,-2,-13,6,10,1
CNC(=O)N(O)C1N(c2ccccc2)C(=S)SC1(C)C (stereo not drawn),-5,27,-15,-4,-9,1
Cc1c(C(=O)Nc2nnc(C3CC3)s2)oc2ccccc12,14,1,1,/,/,15
COC(=O)c1[nH]c2ccc(C)cc2c1NC(=O)CN1CCN(c2ccccc2)CC1,97,-4,67,-2,6,0
CCOC(=O)c1ccc2c(c1)nc(SC/C(O)=C(\C#N)c1nc3ccccc3[nH]1)n2CC,4,-15,-19,-5,88*,4
CCn1nc(C)cc1C(=O)N1CCc2c([nH]c3ccccc23)C1c1cc(F)ccc1F (stereo not drawn),-9,-12,479*,-5,32,-3
COc1cc(/C=C2/C(=O)NN(c3ccc(Cl)cc3)C2=O)cc(Br)c1O,4,-11,53,11,15,9
Cc1cc(C(=O)CSc2nnc(-c3ccccc3)n2-c2ccccc2)c(C)n1-c1ncn[nH]1,-1,11,/,-8,75*,-1
COC(=O)CCN1CCC(c2cc(-c3cccc(C(F)(F)F)c3)n[nH]2)CC1,-2,12,320*,-1,20,4
Clc1ccccc1-c1nnc2sc(-c3ccc4c(c3)OCO4)nn12,4,1,0,5,79*,-5
CCOc1cc(C)ccc1OCc1nnc(SCC(=O)c2cccc([N+](=O)[O-])c2)n1CC,-6,8,-21,-1,88*,8
S=C1NC2=C(CCCC2=C2SCCCS2)C(c2ccccc2)N1 (stereo not drawn),1,-7,-4,-7,3,43*
Cc1ccc(-c2cc(C(=O)N3CCN(c4ncccn4)CC3)c3ccccc3n2)cc1,1,-3,-25,-11,69*,6
SMILES,JMJD2C inh,PvdQ inh,SUMO Mot1 rescue,p-CIP stab down,PHOSPHO1 block,HDAC3 inh
COc1ccc(-c2cc(=O)[nH]c(N3CCN(Cc4ccccc4)CC3)n2)cc1,9,-1,8,0,8,-1
CC(=O)c1ccc(N2C(=NC(=O)C3CCCCC3)SC3CS(=O)(=O)CC32)cc1 (stereo not drawn),-7,-12,-14,-6,43,-2
CCOc1cc(/C=C2\SC(=O)N(CC(=O)Nc3ccccc3F)C2=O)cc([N+](=O)[O-])c1O,1,5,-8,-9,29,3
O=C(CN1c2ccccc2Sc2ccccc21)N/N=C/c1ccc(Cl)cc1,-1,-8,7,-12,17,6
CCCn1c(=O)c(C(=O)NCCc2ccc(Cl)cc2)c(O)c2ccccc21,0,-1,25,-1,39,0
Cc1cc(C(=O)CSc2nnnn2C)c(C)n1CCc1ccc(Cl)cc1,-2,-12,29,1,82*,-3
COc1ccc(NC(=S)N2CCC(C(=O)c3ccc(OC)cc3)CC2)cc1,-8,-8,17,-7,39,3
O=C(CNC(=O)C1CCCCC1)NC1CCCCC1,-28,-15,11,-4,27,?
COc1ccc(-n2c(SCC(=O)Nc3cccc4ccccc34)nc(O)cc2=O)cc1,-4,4,320*,-1,12,-1
O=c1c2cccc(Cl)c2nc2n1Cc1ccccc1-2,-2,-14,-35,5,81*,1
Nc1ccccc1Oc1ncc(C(F)(F)F)cc1Cl,3,-9,275*,3,-3,-2
CCC(C(=O)N1CCN(Cc2ccc3c(c2)OCO3)CC1)n1c(=O)[nH]c2ccccc2c1=O (stereo not drawn),28,-26,-14,-12,70*,-4
CCOC(=O)CSC1=NC(=O)/C(=C/c2ccc(OC)cc2)S1,2,4,31,10,-1,80*
COc1ccc(-c2nn(-c3ccccc3)cc2CNC[C@H]2O[C@@H](n3cnc4c(N)ncnc43)[C@H](O)[C@@H]2O)cc1,9,-19,-10,/,/,-4
CS(=O)(=O)c1ccc(C(=O)N2CCN(S(=O)(=O)c3ccc(C4CCCCC4)cc3)CC2)cc1,/,-5,/,/,/,/
N#Cc1cc2c(nc1SCc1nc3ccccc3[nH]1)CCC2,0,/,-23,3,74*,-1
O=c1c(Cc2c(F)cccc2Cl)c(O)ccn1CCCN1CCOCC1,-4,-15,6,-7,34,-7
O=C(NO)c1ccc(OC(F)F)cc1,2,2,45,-7,43,73*
O=C(c1ccc2c(c1)OCO2)n1nnc2ccccc21,-7,/,/,-6,11,/
C=CC[C@H](CC(=O)N(CCO)Cc1ccccc1)C(=O)NC[C@H](OC(=O)[C@@H](CC=C)Cc1ccc(F)cc1)c1ccccc1,-61,3,-9,/,/,28*
CC#CC[N+](C)(C)CCCCCCCCCCCC,-5,-11,-2,-28,-5,-1
N#C/C(=C\c1c(F)cccc1Cl)S(=O)(=O)c1ccccn1,-10,4,11,-21,-2,-6
Cc1cc(C(F)(F)F)nn1CC(=O)NNC(=S)Nc1ccc(Cl)cc1,-3,12,-18,-9,91*,1
CC(NC(=O)C1CCCN1S(=O)(=O)c1ccccc1)c1ccccc1 (stereo not drawn),6,9,8,-6,6,4
COc1cc(/C=N/NC(=O)c2ccc(F)cc2)ccc1OC(=O)c1ccco1,-7,4,-10,2,-4,10
CC(CNC(=O)CCC(=O)N1CCOc2ccc(Cl)cc21)c1ccccc1 (stereo not drawn),5,-11,10,8,2,/
